The values below come from PubChem BioAssay.

Structures are written as SMILES. The source made the active and inactive calls.

Assay [1] can be described thus: binders of probe aFSTL3 on microarray, primary screen, stem cell growth factor project, biochemical, small-molecule microarray, fluorescence 635/667 (AID 1064).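 Note: measures binding of the biotinylated anti-FSTL3 antibody to printed compounds.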 The settings on record: higher = more signal.
Assay [2] in a line: binders from COS7 lysate, DM2A8 probe, primary screen, torsin A project, cell lysate, small-molecule microarray, fluorescence 635/667 (AID 1065). The following applies: higher = more signal, COS7 lysate expressing mutant human TOR1A.
Assay [3] in a line: binders of probe aFGF2 on microarray, primary screen, stem cell growth factor project, biochemical, small-molecule microarray, fluorescence 635/667 (AID 1067).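 Note: measures binding of biotinylated aFGF2 protein to printed compounds on slides; z-score merges feature fluorescence and signal-to-noise across triplicate slides.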 The following applies: higher = more signal.
The nature of assay [4]: binders of probe aFGF10 on microarray, primary screen, stem cell growth factor project, biochemical, small-molecule microarray, fluorescence 635/667 (AID 1071).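 Note: score merges 667 nm spot intensity and signal to noise from triplicate slides.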 The following applies: higher = more signal.
For assay [5], the target named is Neurogenic locus notch homolog protein 2 (Homo sapiens) (UniProt Q04721). The assay can be described thus: Notch2 binders on small-molecule microarrays, primary screen, biochemical, small-molecule microarray, 635 nm fluorescence, stem cell growth factors (AID 1073). The following applies: Notch2 binding, higher = more signal.
Chain of Neurogenic locus notch homolog protein 2 (Homo sapiens) (Q04721 whole entry, looked up, canonical isoform): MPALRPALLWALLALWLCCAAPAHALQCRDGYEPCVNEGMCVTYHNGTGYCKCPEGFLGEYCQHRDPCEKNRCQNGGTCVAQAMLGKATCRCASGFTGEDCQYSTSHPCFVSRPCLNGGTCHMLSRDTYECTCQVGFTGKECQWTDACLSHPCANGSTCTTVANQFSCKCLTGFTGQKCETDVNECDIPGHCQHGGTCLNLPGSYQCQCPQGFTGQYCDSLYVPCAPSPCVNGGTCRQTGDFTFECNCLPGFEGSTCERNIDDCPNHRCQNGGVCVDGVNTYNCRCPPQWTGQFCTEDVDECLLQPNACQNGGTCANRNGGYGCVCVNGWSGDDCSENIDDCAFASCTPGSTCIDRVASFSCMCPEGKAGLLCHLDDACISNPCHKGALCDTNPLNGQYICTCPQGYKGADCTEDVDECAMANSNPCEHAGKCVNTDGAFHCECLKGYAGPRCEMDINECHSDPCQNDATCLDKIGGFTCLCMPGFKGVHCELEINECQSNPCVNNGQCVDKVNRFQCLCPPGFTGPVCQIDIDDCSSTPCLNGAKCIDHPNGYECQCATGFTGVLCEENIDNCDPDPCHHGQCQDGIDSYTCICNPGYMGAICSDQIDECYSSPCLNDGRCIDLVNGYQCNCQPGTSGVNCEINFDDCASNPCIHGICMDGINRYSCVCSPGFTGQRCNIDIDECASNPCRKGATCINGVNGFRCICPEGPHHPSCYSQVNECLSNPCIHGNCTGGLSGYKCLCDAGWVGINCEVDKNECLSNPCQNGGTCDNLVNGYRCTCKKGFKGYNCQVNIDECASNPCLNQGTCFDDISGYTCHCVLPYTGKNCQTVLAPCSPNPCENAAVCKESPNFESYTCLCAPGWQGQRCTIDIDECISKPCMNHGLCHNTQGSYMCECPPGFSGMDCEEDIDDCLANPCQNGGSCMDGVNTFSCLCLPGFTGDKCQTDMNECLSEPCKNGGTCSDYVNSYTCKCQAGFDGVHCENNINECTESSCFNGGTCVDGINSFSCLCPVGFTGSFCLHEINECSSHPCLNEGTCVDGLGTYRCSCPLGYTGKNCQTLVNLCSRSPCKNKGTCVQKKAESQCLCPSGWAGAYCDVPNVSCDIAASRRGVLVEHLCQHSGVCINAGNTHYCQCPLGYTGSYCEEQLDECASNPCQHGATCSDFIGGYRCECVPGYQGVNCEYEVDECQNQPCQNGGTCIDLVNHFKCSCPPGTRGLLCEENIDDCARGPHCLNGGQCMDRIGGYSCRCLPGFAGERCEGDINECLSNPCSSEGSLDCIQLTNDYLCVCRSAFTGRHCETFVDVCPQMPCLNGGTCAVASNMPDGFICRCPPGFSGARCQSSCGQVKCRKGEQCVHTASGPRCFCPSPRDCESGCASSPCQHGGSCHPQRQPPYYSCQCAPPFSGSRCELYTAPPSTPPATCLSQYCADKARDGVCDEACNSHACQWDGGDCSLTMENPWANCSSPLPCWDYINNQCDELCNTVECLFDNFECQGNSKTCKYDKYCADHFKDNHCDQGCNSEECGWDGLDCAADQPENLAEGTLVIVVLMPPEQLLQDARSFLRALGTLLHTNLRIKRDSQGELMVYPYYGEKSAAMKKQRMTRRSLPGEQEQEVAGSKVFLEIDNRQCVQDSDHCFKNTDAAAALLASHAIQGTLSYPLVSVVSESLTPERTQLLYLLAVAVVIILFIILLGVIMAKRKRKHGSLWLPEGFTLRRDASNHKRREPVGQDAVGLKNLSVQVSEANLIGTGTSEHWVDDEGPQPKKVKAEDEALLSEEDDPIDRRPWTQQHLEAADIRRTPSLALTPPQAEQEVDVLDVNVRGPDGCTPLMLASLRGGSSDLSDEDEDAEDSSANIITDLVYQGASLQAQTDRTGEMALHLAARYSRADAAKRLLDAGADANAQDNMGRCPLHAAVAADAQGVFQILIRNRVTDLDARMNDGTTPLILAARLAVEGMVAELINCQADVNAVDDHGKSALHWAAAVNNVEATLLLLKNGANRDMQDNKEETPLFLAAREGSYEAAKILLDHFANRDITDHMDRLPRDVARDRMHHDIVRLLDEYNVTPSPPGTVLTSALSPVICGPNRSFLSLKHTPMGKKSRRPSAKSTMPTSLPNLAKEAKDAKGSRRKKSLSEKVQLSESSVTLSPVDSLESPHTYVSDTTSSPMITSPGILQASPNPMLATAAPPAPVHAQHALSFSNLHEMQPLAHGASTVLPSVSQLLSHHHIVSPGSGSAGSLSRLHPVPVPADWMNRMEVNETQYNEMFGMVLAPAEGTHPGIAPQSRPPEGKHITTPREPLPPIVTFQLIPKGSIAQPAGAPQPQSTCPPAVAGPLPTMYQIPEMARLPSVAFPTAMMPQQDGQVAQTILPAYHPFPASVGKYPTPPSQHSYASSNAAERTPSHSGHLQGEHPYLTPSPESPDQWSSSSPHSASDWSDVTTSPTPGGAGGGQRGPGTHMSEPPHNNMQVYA
Assay [6] addresses Pro-neuregulin-1, membrane-bound isoform (Homo sapiens) (UniProt Q02297). The assay can be described thus: NRG1 binders on small-molecule microarrays, primary screen, psychiatric disease protein project, biochemical, small-molecule microarray, fluorescence 635/667 (AID 1075).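 Note: score combines 667 nm spot fluorescence with signal to noise.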 The settings on record: NRG1 binding, 635 nm fluorescence, higher = more signal.
The subject of assay [7] is Neuregulin-1 EGF-like domain. The assay can be described thus: binders of neuregulin-1 EGF-like domain, primary screen, biochemical, small-molecule microarray, 635 nm fluorescence (AID 1081).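 Note: binding of the protein to compounds printed on small-molecule microarray slides.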 The settings on record: small-molecule microarray binding, higher = more signal.
Assay [8] is described as follows: FRG1 promoter luciferase signal modulators, primary screen, FRG1 inhibition for FSHD, cell-based, C2C12 myotubes, firefly/Renilla luciferase, luminescence (AID 1084). The settings on record: higher = more signal, called active from +8 up or from −8 down.
Assay [9] can be described thus: binders of probe aFST on microarray, primary screen, stem cell growth factor project, biochemical, small-molecule microarray, fluorescence 635/667 (AID 1086).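 Note: score merges 667 nm fluorescence with signal-to-noise of each printed compound spot.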 The following applies: higher = more signal.
Assay [10] is described as follows: binders of probe aHhip on microarray, primary screen, stem cell growth factor project, biochemical, small-molecule microarray, fluorescence 635/667 (AID 1087).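 Note: score merges spot fluorescence at 667nm with spot signal to noise ratio.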 The settings on record: higher = more signal.

Chain of Pro-neuregulin-1, membrane-bound isoform (Homo sapiens) (Q02297 whole entry, looked up, the tested form may be a part, canonical isoform): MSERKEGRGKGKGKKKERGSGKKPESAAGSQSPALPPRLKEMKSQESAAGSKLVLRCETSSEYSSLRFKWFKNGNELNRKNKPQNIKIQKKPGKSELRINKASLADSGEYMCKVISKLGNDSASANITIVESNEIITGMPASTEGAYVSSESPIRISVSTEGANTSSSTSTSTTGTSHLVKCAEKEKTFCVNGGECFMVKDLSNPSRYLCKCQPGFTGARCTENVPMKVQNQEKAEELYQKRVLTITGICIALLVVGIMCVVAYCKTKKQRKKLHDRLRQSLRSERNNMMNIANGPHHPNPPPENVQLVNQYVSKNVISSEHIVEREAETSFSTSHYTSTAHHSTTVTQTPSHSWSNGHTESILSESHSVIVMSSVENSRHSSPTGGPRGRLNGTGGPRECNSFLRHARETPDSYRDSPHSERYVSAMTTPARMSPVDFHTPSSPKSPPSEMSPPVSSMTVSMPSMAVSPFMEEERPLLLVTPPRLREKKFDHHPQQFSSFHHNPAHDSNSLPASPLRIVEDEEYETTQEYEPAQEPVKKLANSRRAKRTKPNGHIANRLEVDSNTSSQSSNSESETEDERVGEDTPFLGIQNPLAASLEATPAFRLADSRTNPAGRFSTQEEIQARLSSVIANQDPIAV

Regarding `CCCCCN1CC=CC23O[C@@H]4C=CCCOC(=O)C4[C@H]2C(=O)N(CCCCCCO)[C@@H]3C1=O` (stereo not given in full), the composite z-score in assay [1] is 0.0199; in assay [2] it was -0.336; in [3] it was -0.169; in assay [4], 0.0401; in assay [5], -0.812; in assay [6] it was 1.98. Also, the results for the composite z-score in assay [7], in [9] and in [10] were 0.99, -0.658 and -0.0994, respectively. In addition, the z-score in assay [8] is -0.457 (inactive).
Regarding `CN1C(=O)C2C=CC(C(O)c3cccn3C)N(Nc3ccc([N+](=O)[O-])cc3[N+](=O)[O-])C2C1=O` (stereo not given), the composite z-score is 0.108 in assay [1]; -0.0125 in assay [2]; 0.157 in [3]; 0.162 in assay [4]; 1.05 in [5]; 0.392 in assay [6]. In addition, the composite z-score in [7] is 0.828; in assay [9], 0.477; in assay [10], -0.0631. Further, in [8], the z-score was 0.351 (inactive).
As for `CC(C)C[C@@H]1NC(=O)[C@@H]2C[C@H](C(=O)NCCCCCCN)[C@H](c3cccc(OCCO)c3)N2C1=O`, the composite z-score in [1] was 0.0713; in assay [2], -0.262; in assay [3], 0.107; in assay [4], 0.655; in assay [5], 0.928; in assay [6], 1.98. Also, the composite z-score in [7] is 1.44; in assay [9], 0.819; in assay [10], -0.121. The z-score in assay [8] is 1.32 (inactive).
In the case of `CC(C)NC(=O)[C@@]1(c2ccc([N+](=O)[O-])cc2)CC(=O)N(C2CCCCC2)[C@@H]1c1ccc(CO)cc1`, the composite z-score was -0.903 in assay [1]; 1.08 in [2]; 0.0584 in assay [3]; 0.817 in assay [4]; 0.261 in [5]; 1.69 in assay [6]. For the same compound, the composite z-score in [7] is 1.35; in [9], -0.114; in assay [10] it was -0.172. For the same compound, the z-score in [8] is -0.629 (inactive).
In the case of `CN(C)C(=O)[C@@]1(Cc2ccccc2)N=C(c2ccc(OCCCO)cc2)O[C@H]1c1ccccc1`, the composite z-score worked out at 0.558 in assay [1]; 0.459 in assay [2]; 0.133 in assay [3]; 1.24 in [4]; 1.5 in assay [5]; 1.18 in assay [6]. For the same compound, the composite z-score in assay [7] turned out to be 1.29; in assay [9] it was 0.889; in [10] it was 0.28. For the same compound, the z-score in assay [8] was -1.57 (inactive).
Consider `COC(=O)[C@@]1(Cc2ccc(F)cc2)[C@H]2c3cc(C(=O)N(C)C)n(Cc4ccc(OC(F)(F)F)cc4)c3C[C@H]2CN1C(=O)c1ccccc1`, for which the composite z-score in assay [1] is -0.252; in assay [2] it was 0.34; in [3], -0.12; in [4] it was 0.369; in assay [5] it was 0.708; in assay [6], 0.109. Moreover, the figures for the composite z-score in [7], in assay [9] and in assay [10] were 0.429, 0.402 and -0.305, respectively. The z-score in [8] was 0.306 (inactive).
On to `COc1cc(NN2C(C(O)c3ccco3)C=CC3C(=O)N(C)C(=O)C32)cc(OC)c1OC` (stereo not given), for which the composite z-score in assay [1] came to 0.256; in assay [2], 0.504; in [3], 0.083; in [4] it was 0.27; in assay [5], 0.578; in [6], 1.4. In addition, the composite z-score worked out at 1.38 in assay [7], 0.775 in [9] and 0.837 in assay [10]. Also, the z-score in assay [8] is -0.389 (inactive).
`Cc1ccc(S[C@]2(C(=O)NCC(F)(F)F)CC(=O)N(Cc3cc(C(F)(F)F)cc(C(F)(F)F)c3)[C@@H]2c2ccc(CO)cc2)cc1`: the composite z-score is -0.26 in [1]; -1.74 in assay [2]; -0.133 in assay [3]; -0.232 in assay [4]; -0.995 in assay [5]; 1.09 in assay [6]. In addition, the composite z-score in [7] was -0.353; in assay [9] it was -0.234; in assay [10], -0.0994. The z-score in assay [8] was 0.0697 (inactive).
`Cc1ccc(S[C@]2(C(=O)NCc3ccccc3)CC(=O)N(C3CCCCC3)[C@@H]2c2ccc(CO)cc2I)cc1`: the composite z-score in assay [1] was 1.27; in assay [2] it was -0.0582; in assay [3] it was 0.11; in assay [4], 0.339; in assay [5], 0.553; in assay [6], 1.17. In addition, the composite z-score in assay [7] was 1.19; in assay [9], 0.455; in assay [10] it was -0.132. Also, the z-score in [8] is -2.84 (inactive).
Take `C=CCNC(=O)[C@H]1[C@@H]2C(=O)O[C@@H](c3ccccc3)[C@@H](c3ccccc3)N2[C@@H](c2ccccc2OCCO)[C@]12C(=O)N(C(=O)OCCOC)c1ccc(C#CC3(O)CCCCCC3)cc12`: the composite z-score in assay [1] is -0.192; in assay [2] it was 0.281; in [3] it was 0.0376; in assay [4] it was 0.434; in assay [5] it was 0.776; in [6], 1.04. Moreover, the figures for the composite z-score in [7], in assay [9] and in assay [10] were 1.2, 0.339 and 0.0176, respectively. In addition, in [8], the z-score was -2.54 (inactive).
Regarding `CCOC(=O)C[C@H]1[C@H](OC(=O)c2cc3ccccc3oc2=O)[C@@H](NC(=O)c2ccc3ccccc3n2)c2cc(OCCCO)ccc2N1C(=O)Cc1ccc(OC)cc1`, the composite z-score in assay [1] is -0.446; in assay [2] it was 0.522; in assay [3] it was -0.0107; in assay [4] it was 0.302; in assay [5] it was 0.958; in [6], 1.03. For the same compound, the values for the composite z-score in [7], in assay [9] and in assay [10] were 0.946, 0.24 and -0.201, respectively. Also, the z-score in assay [8] was 0.547 (inactive).
